Experimental findings from the supplement of paper PMC6555819 are described below.

For the test, the system named is RARb homodimer (NR concentration 270 nM). Nature of the test: PBM binding z-score (relative to random genomic background probes); higher = stronger binding; sequences stand for … in GC…GCGATTGACAGCGTAGAATGAAGG
The essentials: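 Binding z-scores were set against random background probes. The data came from custom Agilent 4×180K protein-binding microarrays carrying double-stranded probes with 34-nt variable regions, incubated 1 h with ligand-free nuclear receptor dimers. Partner-specific antibodies detected binding, and scanned fluorescence was regression-normalized.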
Turning to GCTATTAGTTGAAAGGGCAACCTAATGATTCTCG, the PBM binding z-score turned out to be 2.01.
ATATGTAGGTTATCGGGTCATTCAGTTTGCGCAT returned a PBM binding z-score of 3.05.
CGTCCAAGGTCAGAGCGGTCAGTGAATGCCGAGT registered a PBM binding z-score of 4.33.
Regarding TTACCAAGGTGAGCTGAGGTCGTTGTTCCAACTC, the PBM binding z-score was found to be 1.84.
Consider CCAGCCAGGTGAGAAGGTAACTCAGCCTCGATTA, for which the PBM binding z-score worked out at 0.235.
The value for CCTAGCAGGCCAATCTGGCTCACTCAAGGCTTGA was -0.747; that for CTTTACGGGTCACTCCAGGTTATAGCATCGGAGT was 3.36.
As to CAAACTCGGTCACGAAAGGTCAAAGTCGAATGAC, the PBM binding z-score is 5.24.
For the sequence CTCGAAAAGTCGGTTGAGGTGAGTATACGGATAA, the PBM binding z-score came out at 0.0667.
Turning to CGGCCAAGGTCAGAGAGGTCAGTGAATGCCGAGT, the PBM binding z-score was determined as 5.45.
CCTACTGGGCCAAGGTGATTGATCAGTCAAAGCA came in with a PBM binding z-score of -0.085.
TATACAGGGTCAAAGGCCAGACTACGAATGTCGA: the PBM binding z-score was determined as 3.59.
ATAATGAGGTTATTAAGATCAGGGAATTGCGGTC: the PBM binding z-score turned out to be 0.912.
As for GCTGCTAGGTAAACTGATGGTCAGCTAAAGCTCG, the figure is -0.0474; as for AGAATGAGGTTATTAAGACCAGGGAATTGCGGTC, 0.935; as for ATCTCCAGGTAAGACTCAGTTCAGTGAAGAACGC, 0.752.
As for CCAGACAGGTGAAAGGTAATTCAGTCTGGTACGC, the figure is 0.45; as for CTAACTAGGTCAAGAGGTCAAAGTCCGCTTCCCG, 5.82.
